Source: PubChem BioAssay AID624331 (National Center for Advancing Translational Sciences (NCATS), 2012)
Inconclusive results are not listed. Activity calls are given as the source filed them. Calls follow the shape of the dose curve; as a rule, active = well fitted activation curve with a large enough effect; inconclusive = small, poorly fitted or top-dose-only effect; inactive = no such curve, though single readings can be large or run the other way.

assay: qHTS assay for re-activators of p53 using a Luc reporter: Hit Validation with no p53 Expressed; settings: p53-null cells, luciferase reporter counter-screen; series mostly up to 46.1 µM; activity change, positive = activation: at the top concentration; also: 0% is about no effect
How it was run: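 Without p53 expression, cells (1000/well, Opti-MEM + 10% FBS) were exposed 24 h at 37 deg C to compounds in a 1:5 series from 10 mM stock (top 46.1 µM in well). Luminescent signal read 10 min after Amplite addition; actives flag unspecific activation.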

Compound	activity change, positive = activation
O=C(c1cccc(S(=O)(=O)NCc2ccc3c(c2)OCO3)c1)N1CCCC1	-10.3% (inactive)
CC(=O)N1CCC(C(=O)Nc2ccc(S(=O)(=O)NCCc3ccccc3)cc2)CC1	-14.8% (inactive)
O=C(Nc1ccc(CN2CCOCC2)cc1)c1cc2ccccn2n1	9.72% (inactive)
Cc1ccc(NC(CC(=O)c2ccccc2)c2ccc(F)cc2)cc1 (stereo not given)	5.68% (inactive)
CCOc1ccc2cc(C#N)c(SCC(=O)OC)nc2c1	90% (inactive)
CC12CCC(C(=O)N(CSC(=S)N/N=C\c3ccccc3O)C1=O)C2(C)C (stereo not given)	52% (inactive)
O=C(/C=C/Nc1ccccc1C(=O)O)c1cccs1	18% (inactive)
Cc1c(C(=O)N(C)c2ccccc2Cl)cnn1-c1ccccc1	-31.1% (inactive)
COc1cc(N/N=C/c2ccccc2O)ncn1	36.9% (inactive)
CCCCC(=O)NC(c1ccc(Cl)cc1Cl)c1ccc2cccnc2c1O (stereo not given)	73.7% (inactive)
CCOC(=O)c1c(C)nc(-c2ccccc2)nc1NC(=O)CC	-26.4% (inactive)
COc1ccccc1-c1c(C)nn2c(C)c(C(C)=O)cnc12	-26.5% (inactive)
Cc1ccc(C(=O)Nc2ncc3c(n2)CC(c2ccco2)CC3=O)cc1 (stereo not given)	65.3% (inactive)
Cc1ccc(NC2=C(Cl)C(=O)c3ccccc3C2=O)cc1	-87.6% (inactive)
O=C(/C=C/c1ccco1)NC(=S)Nc1cc(-c2nc3ccccc3s2)ccc1Cl	-2.97% (inactive)
Clc1ccc(Nc2nc(-c3cccs3)cs2)nc1	32.8% (inactive)
O=C(COc1ccc(Cl)cc1Cl)Nc1ccc(Cl)cn1	-2.46% (inactive)
COC(=O)c1ccc(/C=C/c2ccc3cccc(OC(C)=O)c3n2)cc1	14.5% (inactive)
O=C(O)C1CC(=O)N(c2ccc(Br)cc2)C1 (stereo not given)	40.9% (inactive)
Cc1ccc2cc(CCNC(=O)c3ccco3)c(=O)[nH]c2c1C	82.1% (inactive)
